{
  "source": "paper PMC6925144",
  "about": "“A prospective compound screening contest identified broader inhibitors for Sirtuin 1” (Scientific Reports, 2019)",
  "note": "Whole data set: some 3,200 compounds, median “TSA(with NAD+) / Primary screening (TSA) / delta Tm (K)” near -0.04, cut for the highest 2% near 0.37. This excerpt belongs to a sample that is enriched for the highest values.",
  "data": [
    {"target": "NAD-dependent deacetylase Sirtuin 1 (human, UniProt Q96EB6)", "sequence (Q96EB6 2-747 limits assumed)": "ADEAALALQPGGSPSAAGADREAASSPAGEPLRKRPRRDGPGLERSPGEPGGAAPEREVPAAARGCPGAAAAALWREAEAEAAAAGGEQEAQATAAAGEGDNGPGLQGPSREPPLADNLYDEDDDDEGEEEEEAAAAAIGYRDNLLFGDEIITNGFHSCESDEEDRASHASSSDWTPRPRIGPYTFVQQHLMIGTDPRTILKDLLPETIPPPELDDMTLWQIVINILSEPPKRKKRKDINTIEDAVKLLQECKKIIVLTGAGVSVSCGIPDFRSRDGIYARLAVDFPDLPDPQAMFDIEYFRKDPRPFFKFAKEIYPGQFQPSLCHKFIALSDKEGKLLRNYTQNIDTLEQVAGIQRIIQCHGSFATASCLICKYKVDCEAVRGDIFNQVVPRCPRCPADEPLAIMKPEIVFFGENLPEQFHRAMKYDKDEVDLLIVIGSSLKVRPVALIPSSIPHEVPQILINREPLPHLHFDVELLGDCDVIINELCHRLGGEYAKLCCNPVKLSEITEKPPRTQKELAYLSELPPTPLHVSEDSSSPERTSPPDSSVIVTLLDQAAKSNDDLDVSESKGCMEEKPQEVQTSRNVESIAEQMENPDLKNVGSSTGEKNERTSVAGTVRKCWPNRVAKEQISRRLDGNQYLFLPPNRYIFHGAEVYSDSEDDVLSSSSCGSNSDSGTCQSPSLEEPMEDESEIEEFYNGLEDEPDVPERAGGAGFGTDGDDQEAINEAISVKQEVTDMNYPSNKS", "assay": "primary screen, delta tm", "design": "single well (n = 1, as 'the same TSA')", "conditions": "10 µM", "description": "A total of 3,192 compounds extracted from the proposed lists were first screened by thermal shift assay (TSA), which determined a melting temperature shift (ΔTm) of Sirtuin 1 upon the addition of a test compound at a concentration of 10 µM (n = 1) with primary hit criteria of ΔTm > 0.45 K or ΔTm < −1.5 K. Primary hits (48 compounds) were retested in the same assay at three concentrations (5, 10, 20 µM, n = 4) for hit confirmation and for dose-dependency check. Secondary hits (41 compounds) were checked their selectivity for Sirtuin 1 based on counterscreening on unrelated protein targets (bovine carbonic anhydrase (CA) and recombinant SH2 domain of hABL1 kinase (ABL1)) at three different concentrations (5, 10, 20 µM, n = 4), which yielded 38 hit compounds, hereafter referred to as TSA hits. The TSA screening above was conducted in the absence of NAD+. As noted, the structure of Sirtuin 1 is different in the presence of NAD+ and substrate. The chemical profile of TSA hits found from the different conditions could be different. […] As a result, 39 TSA hits were found.", "units": {"TSA(with NAD+) / Primary screening (TSA) / delta Tm (K)": "K"}, "values": [
      {"smiles": "Cc1cccc(-c2nc3ccccc3n3c(C)nnc23)c1", "TSA(with NAD+) / Primary screening (TSA) / delta Tm (K)": -0.13},
      {"smiles": "O=c1[nH]cnc2c(Cl)cc(Cl)cc12", "TSA(with NAD+) / Primary screening (TSA) / delta Tm (K)": -0.16},
      {"smiles": "CN(c1ccccc1)S(=O)(=O)c1cccc(NCC(=O)Nc2ccc(Br)cc2)c1", "TSA(with NAD+) / Primary screening (TSA) / delta Tm (K)": -0.01},
      {"smiles": "O=C1/C(=C/c2ccc(Br)cc2F)Cc2c(O)cccc21", "TSA(with NAD+) / Primary screening (TSA) / delta Tm (K)": 0.11},
      {"smiles": "COc1ccc2cc(/C=C/C(=O)Nc3ccc(C(N)=O)cc3)ccc2c1", "TSA(with NAD+) / Primary screening (TSA) / delta Tm (K)": 0.76},
      {"smiles": "O=C(O)c1ccc2[nH]c(S)nc2c1", "TSA(with NAD+) / Primary screening (TSA) / delta Tm (K)": -0.13},
      {"smiles": "CCC(=O)Nc1cccc(C(=O)NNC(=O)c2nc(-c3ccccc3)n(-c3ccccc3)n2)c1", "TSA(with NAD+) / Primary screening (TSA) / delta Tm (K)": -0.06},
      {"smiles": "O=C(CCCc1nc2ccccc2c(=O)[nH]1)N1CC2CC3CC(C2)CC1C3", "TSA(with NAD+) / Primary screening (TSA) / delta Tm (K)": -0.01},
      {"smiles": "Cc1ccc(C23CC4CC(CC(C(=O)OC(C)C(=O)Nc5ccc(S(N)(=O)=O)cc5)(C4)C2)C3)cc1C", "note": "(centres unmarked)", "TSA(with NAD+) / Primary screening (TSA) / delta Tm (K)": 0.43},
      {"smiles": "O=C(Nc1cccc(S(=O)(=O)N2CCOCC2)c1)c1cn(-c2ccccc2)nc1-c1ccc(Cl)cc1", "TSA(with NAD+) / Primary screening (TSA) / delta Tm (K)": 0.63},
      {"smiles": "Cc1ccc(C23CC4CC(CC(C(=O)OCC(N)=O)(C4)C2)C3)cc1C", "TSA(with NAD+) / Primary screening (TSA) / delta Tm (K)": -0.16},
      {"smiles": "O=C(CSc1nnnn1-c1ccc(O)cc1)N1N=C(c2ccc3ccccc3c2)CC1c1ccccc1", "note": "(centres unmarked)", "TSA(with NAD+) / Primary screening (TSA) / delta Tm (K)": 0.66},
      {"smiles": "Cn1cc(C(=O)O)c(-c2cccnc2)n1", "TSA(with NAD+) / Primary screening (TSA) / delta Tm (K)": 0.06},
      {"smiles": "O=C(Oc1ccc2oc3ccccc3c2c1)c1ccc([N+](=O)[O-])cc1", "TSA(with NAD+) / Primary screening (TSA) / delta Tm (K)": -0.08},
      {"smiles": "O=C(Nc1cccc(S(=O)(=O)N2CCOCC2)c1)C(c1ccccc1)c1ccccc1", "TSA(with NAD+) / Primary screening (TSA) / delta Tm (K)": 0.16},
      {"smiles": "NC(=O)C1CCN(c2nc(CN3CCCCC3)nc3sc4c(c23)CCC4)CC1", "TSA(with NAD+) / Primary screening (TSA) / delta Tm (K)": -0.19},
      {"smiles": "COc1ccccc1C1C(C(=O)/C=C/c2ccco2)=C(O)C(=O)N1CCCN1CCOCC1", "note": "(centres unmarked)", "TSA(with NAD+) / Primary screening (TSA) / delta Tm (K)": -0.18},
      {"smiles": "NS(=O)(=O)c1ccc(C(=O)Nc2ccc3c(c2)-c2ccccc2C3)cc1", "TSA(with NAD+) / Primary screening (TSA) / delta Tm (K)": 0.68},
      {"smiles": "CC1(c2cccc(NC(=O)c3ccc4c(c3)CCC4)c2)NC(=O)NC1=O", "note": "(centres unmarked)", "TSA(with NAD+) / Primary screening (TSA) / delta Tm (K)": -0.13},
      {"smiles": "COc1ccc(N(C)S(=O)(=O)c2cccc(C(=O)Nc3cccc(C#N)c3)c2)cc1", "TSA(with NAD+) / Primary screening (TSA) / delta Tm (K)": 0.35},
      {"smiles": "Cc1ccc(C(=O)OCc2ccc(C(=O)Nc3ccccc3)cc2)cc1", "TSA(with NAD+) / Primary screening (TSA) / delta Tm (K)": -0.18},
      {"smiles": "Cc1ccccc1CC(=O)Nc1ccc(N2CCN(Cc3ccccc3)CC2)cc1", "TSA(with NAD+) / Primary screening (TSA) / delta Tm (K)": 0.09},
      {"smiles": "CC(C)c1ccc(C(NC(=O)c2cccc(C(N)=O)c2)c2cccs2)cc1", "note": "(centres unmarked)", "TSA(with NAD+) / Primary screening (TSA) / delta Tm (K)": -0.05},
      {"smiles": "O=c1cc(CSc2ncc(C(F)(F)F)cc2Cl)nc2ccccn12", "TSA(with NAD+) / Primary screening (TSA) / delta Tm (K)": -0.23},
      {"smiles": "O=C(CCc1nc2ccccc2c(=O)[nH]1)Nc1ccc(N2CCN(Cc3ccccc3)CC2)cc1", "TSA(with NAD+) / Primary screening (TSA) / delta Tm (K)": 0.03},
      {"smiles": "CCn1cc(C2CCN(C(=O)Cc3cnc4ccccc4c3)CC2)cn1", "TSA(with NAD+) / Primary screening (TSA) / delta Tm (K)": 0.68},
      {"smiles": "CC(=O)N1N=C(c2ccc(O)cc2)CC1c1ccccc1", "note": "(centres unmarked)", "TSA(with NAD+) / Primary screening (TSA) / delta Tm (K)": 0.36},
      {"smiles": "COc1cccc(NC(=O)c2cccc(S(=O)(=O)N(C)c3ccc(C)cc3)c2)c1", "TSA(with NAD+) / Primary screening (TSA) / delta Tm (K)": -0.06},
      {"smiles": "O=C(CSc1nnc(NCC2CCCO2)s1)Nc1nc(-c2cc(F)ccc2F)cs1", "note": "(centres unmarked)", "TSA(with NAD+) / Primary screening (TSA) / delta Tm (K)": 0.01},
      {"smiles": "Nc1nc(-c2c(-c3ccccc3)[nH]c3ccccc23)cs1", "TSA(with NAD+) / Primary screening (TSA) / delta Tm (K)": 0.16},
      {"smiles": "O=C(CN1CCN(Cc2cscn2)CC1)NC(c1ccccc1)C1CC1", "note": "(centres unmarked)", "TSA(with NAD+) / Primary screening (TSA) / delta Tm (K)": 0.03},
      {"smiles": "CCCn1c(NC(=O)c2ccc3c(c2)CCC(=O)N3)nc2ccccc21", "TSA(with NAD+) / Primary screening (TSA) / delta Tm (K)": 0.15},
      {"smiles": "O=C(Nc1ccc(N2CCN(Cc3ccccc3)CC2)cc1)c1cccc2cccnc12", "TSA(with NAD+) / Primary screening (TSA) / delta Tm (K)": 0.01},
      {"smiles": "CC(NC(=O)COC(=O)c1cccc(S(=O)(=O)NCc2ccccc2)c1)C12CC3CC(CC(C3)C1)C2", "note": "(centres unmarked)", "TSA(with NAD+) / Primary screening (TSA) / delta Tm (K)": 0.05},
      {"smiles": "CC1(C)NC(=O)N(CC(=O)Nc2sc3c(c2-c2nc4ccccc4[nH]2)CCCC3)C1=O", "TSA(with NAD+) / Primary screening (TSA) / delta Tm (K)": 0.37},
      {"smiles": "COc1ccccc1NC(=O)COc1ccc(C(=O)OCC(=O)NC23CC4CC(CC(C4)C2)C3)cc1OC", "TSA(with NAD+) / Primary screening (TSA) / delta Tm (K)": 0.13},
      {"smiles": "O=C(Nc1cc(S(=O)(=O)N2CCOCC2)ccc1O)C1=COCCO1", "TSA(with NAD+) / Primary screening (TSA) / delta Tm (K)": -0.16},
      {"smiles": "CNc1cc(C)nc2c(-c3ccccc3)c(C(F)(F)F)nn12", "TSA(with NAD+) / Primary screening (TSA) / delta Tm (K)": -0.12},
      {"smiles": "C=CCOc1ccc(C2C(C(=O)c3ccc(C)o3)=C(O)C(=O)N2CCCN2CCOCC2)cc1", "note": "(centres unmarked)", "TSA(with NAD+) / Primary screening (TSA) / delta Tm (K)": -0.04},
      {"smiles": "O=C(CCc1c[nH]c2ccccc12)Nc1ccc2nc[nH]c(=O)c2c1", "TSA(with NAD+) / Primary screening (TSA) / delta Tm (K)": 0.27},
      {"smiles": "O=C(O)c1nc(Nc2ccc(Cl)cc2)c2ccccc2n1", "TSA(with NAD+) / Primary screening (TSA) / delta Tm (K)": -0.11},
      {"smiles": "CN1CCC(Sc2ccc3ccccc3c2)C1=O", "note": "(centres unmarked)", "TSA(with NAD+) / Primary screening (TSA) / delta Tm (K)": -0.19},
      {"smiles": "CCCOc1ccc(C2C(C(=O)c3ccc(F)cc3)=C(O)C(=O)N2CCCN2CCOCC2)cc1", "note": "(centres unmarked)", "TSA(with NAD+) / Primary screening (TSA) / delta Tm (K)": 0.06},
      {"smiles": "O=C1NC(C(=O)O)=CC(c2ccccc2C(F)(F)F)N1", "note": "(centres unmarked)", "TSA(with NAD+) / Primary screening (TSA) / delta Tm (K)": -0.12},
      {"smiles": "NC(=O)c1cc(NC(=O)CC(c2ccccc2)c2ccccc2)cc(C(N)=O)c1", "TSA(with NAD+) / Primary screening (TSA) / delta Tm (K)": -0.06},
      {"smiles": "Cc1ccc(N(C)S(=O)(=O)c2cccc(C(=O)Nc3cc(F)ccc3C)c2)cc1", "TSA(with NAD+) / Primary screening (TSA) / delta Tm (K)": -0.01},
      {"smiles": "O=C(CCc1ccc2c(c1)OCO2)N1CCc2[nH]c3ccccc3c2C1", "TSA(with NAD+) / Primary screening (TSA) / delta Tm (K)": -0.01},
      {"smiles": "O=C(Nc1cccc(S(=O)(=O)N2CCOCC2)c1)c1cccc(S(=O)(=O)N2CCc3ccccc32)c1", "TSA(with NAD+) / Primary screening (TSA) / delta Tm (K)": 0.41},
      {"smiles": "Cc1ccc(N(C)S(=O)(=O)c2cccc(C(=O)Nc3ccc(C(N)=O)cc3)c2)cc1", "TSA(with NAD+) / Primary screening (TSA) / delta Tm (K)": 0.46},
      {"smiles": "CC(O)CCCN", "note": "(centres unmarked)", "TSA(with NAD+) / Primary screening (TSA) / delta Tm (K)": -0.11},
      {"smiles": "CC12CCC(C/C1=N/N=C1/CC3CCC1(C)C3(C)C)C2(C)C", "TSA(with NAD+) / Primary screening (TSA) / delta Tm (K)": -0.29},
      {"smiles": "CCc1c(C)c(C#N)c2nc3ccccc3n2c1Cl", "TSA(with NAD+) / Primary screening (TSA) / delta Tm (K)": -0.05},
      {"smiles": "O=C(NC(=S)Nc1ccc(-c2nc3ccccc3[nH]2)cc1)C12CC3CC(CC(C3)C1)C2", "TSA(with NAD+) / Primary screening (TSA) / delta Tm (K)": 0.43},
      {"smiles": "CCOc1ccc(/C=C(/C#N)C(=O)c2c[nH]c3cc(F)ccc23)cc1", "TSA(with NAD+) / Primary screening (TSA) / delta Tm (K)": -0.03},
      {"smiles": "NC(=O)C1CCN(c2ncnc3sc4c(c23)CCC4)CC1", "TSA(with NAD+) / Primary screening (TSA) / delta Tm (K)": -0.04},
      {"smiles": "CN(c1ccccc1)S(=O)(=O)c1cccc(C(=O)Nc2ccccc2-c2ccccc2)c1", "TSA(with NAD+) / Primary screening (TSA) / delta Tm (K)": -0.02},
      {"smiles": "Oc1cccc2c1Cc1c-2nc2ccc(Cl)cc2c1-c1ccccc1Cl", "TSA(with NAD+) / Primary screening (TSA) / delta Tm (K)": 0.52},
      {"smiles": "CCCOC(=O)c1ccc(NC(=O)c2cccc(S(=O)(=O)N(C)c3ccc(OC)cc3)c2)cc1", "TSA(with NAD+) / Primary screening (TSA) / delta Tm (K)": 0.29},
      {"smiles": "NC1=Nc2nc3ccccc3n2C(c2ccc(-c3ccc(C(=O)O)cc3)o2)N1", "note": "(centres unmarked)", "TSA(with NAD+) / Primary screening (TSA) / delta Tm (K)": 1.27}
    ]}
  ]
}
